Experimental findings from PubChem BioAssay (NCI) are described below.

Compounds without any hit were thinned out: in the full panel of roughly 79,000, 15% have a hit. Values without a mark were called inactive. Active and inactive are the calls of the source. No stated cut-off is given here; in the data, active means growth inhibition above about 70%; inactive means the rest.

A short description of experiment [1]: NCI Yeast Anticancer Drug Screen. Data for the rad50 strain (AID 155).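 Further: 0% = growth of vehicle-only cultures of the same strain.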 The settings on record: S. cerevisiae rad50 strain growth inhibition, hits give high values. The gist of the method: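 DNA repair mutant yeast, compound exposure, growth read-out; inhibition is taken relative to vehicle.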
Experiment [2] is described as follows: NCI Yeast Anticancer Drug Screen. Data for the mec2-1 strain (AID 157). The settings on record: S. cerevisiae mec2-1 strain, hits give high values. The gist of the method: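 Growth inhibition is read against vehicle-treated controls after compound exposure of the mec2-1 yeast strain, which is defective in DNA damage repair or cell cycle control.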
Experiment [3] is described as follows: NCI Yeast Anticancer Drug Screen. Data for the sgs1 mgt1 strain (AID 161).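 Further: 0% = growth of cultures given vehicle only.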 The settings on record: S. cerevisiae sgs1 mgt1 strain, hits give high values. An outline of the steps: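 Compounds are added to genetically altered yeast, and growth is compared with cultures given vehicle alone to give percent inhibition.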
The nature of experiment [4]: NCI Yeast Anticancer Drug Screen. Data for the cln2 rad14 strain (AID 165).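 Further: 0% = growth equal to vehicle treated cultures.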 The settings on record: S. cerevisiae cln2 rad14 strain, hits give high values. An outline of the steps:
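Growth inhibition, relative to vehicle-treated controls, is the read-out. The test organism is a yeast strain with defined genetic alterations, cln2 rad14.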

The nature of experiment [5]: NCI Yeast Anticancer Drug Screen. Data for the bub3 strain (AID 167). The settings on record: S. cerevisiae bub3 mutant strain, hits give high values. The gist of the method:
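In this screen, a yeast mutant lacking normal mitotic checkpoint function is challenged with compound. Relative growth versus vehicle gives the inhibition value.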

A short description of experiment [6]: NCI Yeast Anticancer Drug Screen. Data for the mlh1 rad18 strain (AID 175). The settings on record: S. cerevisiae mlh1 rad18 strain growth inhibition, hits give high values. The gist of the method: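 Cells of a genetically altered yeast strain, deficient in DNA damage repair, were treated with compound. Their growth was then compared with that of vehicle-treated cultures to give inhibition.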

Where [7] appears, read: at 5.0 µM (retest, dose inferred, filed as 0.5).
Setting [8] is: at 50.0 µM (retest, dose inferred, filed as 5.0).

As for `CCCCCCCC1SCC(=O)N1c1nncs1` (stereo not given), the growth inhibition in experiment [1] (setting [7]) is -11%; in experiment [1] (setting [8]), 96% (active); in experiment [1] (at 50.0 µM), -10.8%; in experiment [2] (setting [7]), 0%; in experiment [2] (setting [8]) it was 65%; in experiment [2] (at 50.0 µM) it was -20.4%. The growth inhibition is 0% in experiment [3] (setting [7]); 95% (active) in experiment [3] (setting [8]); 1.45% in experiment [3] (at 50.0 µM); -5% in experiment [4] (setting [7]); 80% (active) in experiment [4] (setting [8]); 3.1% in experiment [4] (at 50.0 µM). Further, the growth inhibition in experiment [5] (setting [7]) is 19%; in experiment [5] (setting [8]), 95% (active); in experiment [5] (at 50.0 µM), 2.9%; in experiment [6] (setting [7]), -10%; in experiment [6] (setting [8]) it was 73% (active); in experiment [6] (at 50.0 µM) it was 5.7%.

For `CCOc1cc(/C=N/NC(=S)NC23CC4CC(CC(C4)C2)C3)ccc1O`, the growth inhibition in experiment [1] (setting [7]) is -3%; in experiment [1] (setting [8]) it was 11%; in experiment [1] (at 50.0 µM), 40.6%; in experiment [2] (setting [7]), -5%; in experiment [2] (setting [8]) it was 30%; in experiment [2] (at 50.0 µM), 40.5%. Moreover, the growth inhibition was 0% in experiment [3] (setting [7]); 61% in experiment [3] (setting [8]); 41.3% in experiment [3] (at 50.0 µM); 49% in experiment [4] (setting [7]); 16% in experiment [4] (setting [8]); 45.1% in experiment [4] (at 50.0 µM). In addition, the growth inhibition in experiment [5] (setting [7]) was -7%; in experiment [5] (setting [8]) it was -100%; in experiment [5] (at 50.0 µM) it was 9.55%; in experiment [6] (setting [7]), 1%; in experiment [6] (setting [8]), 29%; in experiment [6] (at 50.0 µM) it was 47.6%.

Consider `CC1N=C(Cc2ccccc2)SC1C` (stereo not given), for which the growth inhibition is -2% in experiment [1] (setting [7]); 81% (active) in experiment [1] (setting [8]); 74.5% (active) in experiment [1] (at 50.0 µM); -5% in experiment [2] (setting [7]); 85% (active) in experiment [2] (setting [8]); 86.1% (active) in experiment [2] (at 50.0 µM). Besides, the growth inhibition is 0% in experiment [3] (setting [7]); 87% (active) in experiment [3] (setting [8]); 86.8% (active) in experiment [3] (at 50.0 µM); -9% in experiment [4] (setting [7]); 85% (active) in experiment [4] (setting [8]); 88% (active) in experiment [4] (at 50.0 µM). Besides, the growth inhibition is 0% in experiment [5] (setting [7]); 83% (active) in experiment [5] (setting [8]); 88.3% (active) in experiment [5] (at 50.0 µM); -1% in experiment [6] (setting [7]); 84% (active) in experiment [6] (setting [8]); 85.8% (active) in experiment [6] (at 50.0 µM).

Consider `COc1ccc([N+](=O)[O-])cc1[I+]c1cc([N+](=O)[O-])ccc1OC`, for which the growth inhibition in experiment [1] (setting [7]) was 19%; in experiment [1] (setting [8]), 95% (active); in experiment [1] (at 50.0 µM), 93.2% (active); in experiment [2] (setting [7]) it was 58%; in experiment [2] (setting [8]), 89% (active); in experiment [2] (at 50.0 µM), 76.3% (active). Also, the growth inhibition in experiment [3] (setting [7]) was 49%; in experiment [3] (setting [8]) it was 95% (active); in experiment [3] (at 50.0 µM), 92.2% (active); in experiment [4] (setting [7]), 16%; in experiment [4] (setting [8]) it was 86% (active); in experiment [4] (at 50.0 µM) it was 94.2% (active). Moreover, the growth inhibition in experiment [5] (setting [7]) was 9%; in experiment [5] (setting [8]) it was 85% (active); in experiment [5] (at 50.0 µM), 90.8% (active); in experiment [6] (setting [7]), 57%; in experiment [6] (setting [8]), 98% (active); in experiment [6] (at 50.0 µM), 95.7% (active).

Take `c1ccc2c(c1)Nc1cc3ccccc3cc1N2`: the growth inhibition in experiment [1] (setting [7]) is 41%; in experiment [1] (setting [8]), 91% (active); in experiment [1] (at 50.0 µM) it was 74% (active); in experiment [2] (setting [7]), 30%; in experiment [2] (setting [8]), 61%; in experiment [2] (at 50.0 µM), 43.1%. Also, the growth inhibition was 11% in experiment [3] (setting [7]); 47% in experiment [3] (setting [8]); 36.3% in experiment [3] (at 50.0 µM); -9% in experiment [4] (setting [7]); 41% in experiment [4] (setting [8]); 22.9% in experiment [4] (at 50.0 µM). Besides, the growth inhibition was 39% in experiment [5] (setting [7]); 80% (active) in experiment [5] (setting [8]); 43.1% in experiment [5] (at 50.0 µM); 37% in experiment [6] (setting [7]); 75% (active) in experiment [6] (setting [8]); 61.6% in experiment [6] (at 50.0 µM).

As to `CN(C)CC1Cc2ccsc2C1=O` (stereo not given), the growth inhibition is 0% in experiment [1] (setting [7]); 85% (active) in experiment [1] (setting [8]); 99% (active) in experiment [1] (at 50.0 µM); 5% in experiment [2] (setting [7]); 75% (active) in experiment [2] (setting [8]); 99.5% (active) in experiment [2] (at 50.0 µM). The growth inhibition in experiment [3] (setting [7]) was 3%; in experiment [3] (setting [8]), 54%; in experiment [3] (at 50.0 µM), 99.4% (active); in experiment [4] (setting [7]), 1%; in experiment [4] (setting [8]) it was 76% (active); in experiment [4] (at 50.0 µM), 99.5% (active). The growth inhibition is 0% in experiment [5] (setting [7]); 88% (active) in experiment [5] (setting [8]); 99.3% (active) in experiment [5] (at 50.0 µM); 0% in experiment [6] (setting [7]); 93% (active) in experiment [6] (setting [8]); 99.2% (active) in experiment [6] (at 50.0 µM).

Turning to `O=C(c1ccccc1)C1OC1c1ccccc1Cl` (stereo not given), the growth inhibition is 1% in experiment [1] (setting [7]); 40% in experiment [1] (setting [8]); -13.7% in experiment [1] (at 50.0 µM); -4% in experiment [2] (setting [7]); 21% in experiment [2] (setting [8]); -4.4% in experiment [2] (at 50.0 µM). Besides, the growth inhibition was 7% in experiment [3] (setting [7]); 54% in experiment [3] (setting [8]); -12.7% in experiment [3] (at 50.0 µM); 4% in experiment [4] (setting [7]); 23% in experiment [4] (setting [8]); -52.2% in experiment [4] (at 50.0 µM). Further, the growth inhibition in experiment [5] (setting [7]) is 3%; in experiment [5] (setting [8]) it was 61%; in experiment [5] (at 50.0 µM), -3.7%; in experiment [6] (setting [7]), 12%; in experiment [6] (setting [8]), 78% (active); in experiment [6] (at 50.0 µM), -9%.

Take `O=c1c(NO)c([N+](=O)[O-])cnn1-c1ccccc1`: the growth inhibition in experiment [1] (setting [7]) was 25%; in experiment [1] (setting [8]) it was 51%; in experiment [1] (at 50.0 µM), 14.5%; in experiment [2] (setting [7]), 8%; in experiment [2] (setting [8]), 18%; in experiment [2] (at 50.0 µM), 2.4%. The growth inhibition in experiment [3] (setting [7]) is -7%; in experiment [3] (setting [8]) it was -2%; in experiment [3] (at 50.0 µM), 29.4%; in experiment [4] (setting [7]) it was 13%; in experiment [4] (setting [8]), 31%; in experiment [4] (at 50.0 µM), 34.4%. The growth inhibition is -2% in experiment [5] (setting [7]); 28% in experiment [5] (setting [8]); -3.6% in experiment [5] (at 50.0 µM); -23% in experiment [6] (setting [7]); -5% in experiment [6] (setting [8]); -0.5% in experiment [6] (at 50.0 µM).

`CCOC(C)c1ccccc1` (stereo not given): the growth inhibition in experiment [1] (setting [7]) is 39%; in experiment [1] (setting [8]), 90% (active); in experiment [1] (at 50.0 µM), -37%; in experiment [2] (setting [7]), 42%; in experiment [2] (setting [8]), 99% (active); in experiment [2] (at 50.0 µM), -5.85%. Further, the growth inhibition is 16% in experiment [3] (setting [7]); 62% in experiment [3] (setting [8]); 30.8% in experiment [3] (at 50.0 µM); 10% in experiment [4] (setting [7]); 59% in experiment [4] (setting [8]); -16.9% in experiment [4] (at 50.0 µM). In addition, the growth inhibition in experiment [5] (setting [7]) is 19%; in experiment [5] (setting [8]), 99% (active); in experiment [5] (at 50.0 µM), -0.8%; in experiment [6] (setting [7]), 64%; in experiment [6] (setting [8]), 99% (active); in experiment [6] (at 50.0 µM), -0.2%.

Turning to `OC1(CCc2ccccc2)COC(C(F)(F)F)(C(F)(F)F)C1` (stereo not given), the growth inhibition in experiment [1] (setting [7]) was 18%; in experiment [1] (setting [8]) it was 24%; in experiment [1] (at 50.0 µM), 76.4% (active); in experiment [2] (setting [7]), 16%; in experiment [2] (setting [8]), 18%; in experiment [2] (at 50.0 µM) it was 66%. Moreover, the growth inhibition is 14% in experiment [3] (setting [7]); 23% in experiment [3] (setting [8]); 78.4% (active) in experiment [3] (at 50.0 µM); 1% in experiment [4] (setting [7]); 23% in experiment [4] (setting [8]); 52.8% in experiment [4] (at 50.0 µM). Also, the growth inhibition in experiment [5] (setting [7]) was 5%; in experiment [5] (setting [8]), 21%; in experiment [5] (at 50.0 µM), 61.1%; in experiment [6] (setting [7]) it was 26%; in experiment [6] (setting [8]), 30%; in experiment [6] (at 50.0 µM), 74.8% (active).
